How the values were obtained:
Conditions in all cases: concentration: 1 μM, replicates: in singlicate; n = 1
MAP3K15 = test system: MAP3K15
MAP3K1 = test system: MAP3K1
MAP3K2 = test system: MAP3K2
MAP3K3 = test system: MAP3K3
MAP3K4 = test system: MAP3K4
MAP4K2 = test system: MAP4K2
MAP4K3 = test system: MAP4K3
MAP4K4 = test system: MAP4K4
MAP4K5 = test system: MAP4K5
MAPKAPK2 = test system: MAPKAPK2
MAPKAPK5 = test system: MAPKAPK5
MARK1 = test system: MARK1
MARK2 = test system: MARK2
MARK3 = test system: MARK3
MARK4 = test system: MARK4
MAST1 = test system: MAST1
MEK1 = test system: T1, MEK1
T1 construct: gene MAP2K1

MEK2 = test system: T2, MEK2
T2 construct: gene MAP2K2

MEK3 = test system: T3, MEK3
T3 construct: gene MAP2K3

MEK4 = test system: T4, MEK4
T4 construct: gene MAP2K4
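Note: KINOMEscan kinase panel screen.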

Compound | %Inh (MAP3K15) [%] | %Inh (MAP3K1) [%] | %Inh (MAP3K2) [%] | %Inh (MAP3K3) [%] | %Inh (MAP3K4) [%] | %Inh (MAP4K2) [%] | %Inh (MAP4K3) [%] | %Inh (MAP4K4) [%] | %Inh (MAP4K5) [%] | %Inh (MAPKAPK2) [%] | %Inh (MAPKAPK5) [%] | %Inh (MARK1) [%] | %Inh (MARK2) [%] | %Inh (MARK3) [%] | %Inh (MARK4) [%] | %Inh (MAST1) [%] | %Inh (MEK1) [%] | %Inh (MEK2) [%] | %Inh (MEK3) [%] | %Inh (MEK4) [%]
COc1ccc(CNC(=O)NC2CCN(c3ccnc(Nc4ccc(F)cc4)n3)CC2)cc1 [GSK1379788] | 0 | 4 | 0 | 0 | 0 | 0 | 0 | 2 | 0 | 1 | 0 | 0 | 0 | 0 | 0 | 3 | 0 | 9 | 0 | 45
Cl.c1ccc(-c2ccc3c(Nc4ccc5[nH]ncc5c4)ccnc3c2)nc1 [GW440137] | 4 | 22 | 0 | 0 | 4 | 0 | 0 | 0 | 0 | 1 | 0 | 0 | 0 | 0 | 15 | 0 | 0 | 5 | 0 | 0
Cc1ccc(C(=O)Nc2ccc(Nc3ccnc4cc(-c5nccs5)ccc34)cc2O)cc1.Cl [GW494702] | 16 | 14 | 0 | 0 | 19 | 0 | 0 | 5 | 71 | 17 | 0 | 0 | 0 | 0 | 0 | 15 | 13 | 0 | 0 | 21
O=C(NC1CCN(c2ccnc(Nc3ccc(F)cc3)n2)C1)c1cc2ccccc2s1 (centres unmarked) [GSK1379716] | 0 | 16 | 12 | 0 | 0 | 0 | 0 | 0 | 0 | 32 | 0 | 0 | 0 | 0 | 10 | 0 | 0 | 4 | 0 | 20
CCn1c(-c2nonc2N)nc2c(C#CC(C)(C)O)nc(OC[C@H](N)c3ccccc3)cc21 [GSK943949] | 0 | 0 | 57 | 55 | 1 | 19 | 11 | 8 | 40 | 0 | 7 | 54 | 0 | 0 | 37 | 4 | 1 | 0 | 69 | 15
FC(F)(F)c1ccc(/C=C/c2cncnc2Nc2ccc3[nH]c(Cc4ccccc4)nc3c2)cc1 [GW709199] | 0 | 0 | 0 | 1 | 15 | 0 | 0 | 0 | 0 | 3 | 0 | 0 | 0 | 28 | 8 | 5 | 0 | 25 | 0 | 0
Cl.NC(=O)c1cccc(Nc2nccc(Nc3ccc(Oc4c(Cl)cccc4Cl)c(Cl)c3)n2)c1 [GW659009] | 18 | 0 | 0 | 3 | 0 | 10 | 0 | 0 | 0 | 0 | 0 | 0 | 0 | 7 | 0 | 0 | 0 | 0 | 0 | 30
C[C@@H](Oc1cc(-n2cnc3cc(-c4ccnc(NCCS(C)(=O)=O)c4)ccc32)sc1C(N)=O)c1ccccc1Cl [GSK907232] | 6 | 92 | 10 | 0 | 35 | 20 | 85 | 21 | 96.3 | 0 | 0 | 11 | 34 | 43 | 20 | 6 | 0 | 0 | 0 | 26
CN(C)Cc1ccc(-c2ccc3c(Nc4ccc(Oc5ccccn5)cc4)ccnc3c2)o1 [GW567148] | 0 | 14 | 0 | 0 | 0 | 5 | 0 | 6 | 61 | 3 | 0 | 2 | 0 | 0 | 13 | 11 | 94.7 | 96.8 | 0 | 26
CN1CCN(CCCNc2nccc(-c3c(-c4ccc(F)cc4)nn4cc(C(F)(F)F)ccc34)n2)CC1 [GW621581] | 4 | 4 | 0 | 0 | 0 | 0 | 30 | 33 | 0 | 5 | 0 | 7 | 0 | 16 | 16 | 0 | 0 | 0 | 0 | 10
